# Several values for one entry are separate records, joined by “and”; a condition that tells them apart may be missing. Equal values may be shown once. Records with an inconclusive call do not appear. Entries that show only a call come without a potency. Activity calls are given as the source filed them. Calls follow the shape of the dose curve; as a rule, active = well fitted cell-killing curve with a large enough effect in the repeat runs; inconclusive = weak or mixed curves, or effect the other way; inactive = no such curve, though single readings can be large or run the other way.
# Experiment: qHTS assay to identify small molecule antagonists of the glucocorticoid receptor (GR) signaling pathway - cell viability counter screen (AID 720693); also: nearly all actives have a fitted effect of over 55% in size
# Details: GR-bla HeLa viability, CellTiter-Glo luminescence, 18 h, with 5 nM dexamethasone present; series mostly up to 58.5 µM
# Potency is read from the fitted curve at half-maximal effect.
row,SMILES,Potency
1,O=C(NCNC(=O)NC1C(=O)NC(=O)N1CO)NC1C(=O)NC(=O)N1CO (stereo not drawn),inactive
2,Cc1ncc(C[n+]2csc(CCO)c2C)c(N)n1,inactive
3,O=C(N[C@H]1CN2CCC1CC2)c1ccc2c(c1)OCCO2,inactive
4,Cc1ccc(N)c(C)c1,inactive
5,C[C@H]1O[C@H](OC2[C@@H](O)[C@@H](O)C(O)[C@H](O)[C@H]2O)[C@@H](N)C[C@@H]1N=C(N)C(=O)O (stereo partly drawn),inactive
6,N#CC(C#N)=Cc1ccc(O)c(O)c1,inactive
7,CCCN(CCC)c1c([N+](=O)[O-])cc(C(C)C)cc1[N+](=O)[O-],inactive
8,NP(N)(=O)NC(=O)c1ccc(F)cc1,inactive
9,COc1ccc(C(O)(c2cncnc2)C2CC2)cc1 (stereo not drawn),inactive
10,C1CS1,inactive
11,CCC[N+](CCC)(CCC)CCC,inactive
12,Clc1ccccc1,inactive
13,C=CCc1ccccc1O,inactive
14,CCOP(=O)(O)C(N)=O,inactive
15,CCN(C(C)=O)c1cccc(-c2ccnc3c(C#N)cnn23)c1,inactive
16,CC(Oc1cc(Cl)c(Cl)cc1Cl)C(=O)O (stereo not drawn),inactive
17,FC(F)OC(F)(F)C(F)Cl (stereo not drawn),inactive
18,ClCc1ccccc1Cl,inactive
19,CCCCCCCCP(=O)(O)O,inactive
20,CCCN(CCOc1c(Cl)cc(Cl)cc1Cl)C(=O)n1ccnc1,inactive
21,CCC(C)(C)c1ccc(O)c(C(C)(C)CC)c1,19.3 µM (active) and 19.5 µM (active)
22,O=[N+]([O-])c1cc(Cl)c(Cl)cc1Cl,inactive
23,O=C([O-])c1ccccn1.O=C([O-])c1ccccn1.O=C([O-])c1ccccn1.[Cr+3],inactive

# Source: PubChem BioAssay (Tox21)
